About 2,100 (3.2%) of roughly 65,000 compounds showed an effect of 50% or more. The median lay at about -52%. Shown is part of a subset that was picked to be rich in strong results.
Each molecule was assayed on Plasmodium falciparum (assay: Screen against P. falciparum Asexual Blood Stage (ABS), at 5uM). Settings: tested at 5 uM.
Assay type: functional, Dd2

Structure (SMILES) | INHIBITION
Cc1c(C(=O)NCC(C)C)nnn1-c1cccc2c1CCN(C)C2 | 26.2%
Cc1ccc(C(=O)O)cc1CNC(=O)CN1CC[C@](C)(O)C(C)(C)C1 | -0.0274%
COCCOc1ccccc1C(=O)N1CCCC(c2cc(C)[nH]n2)C1 (stereo not given) | -15.2%
CC1CCCN1Cc1cccc(C(=O)Nc2ccc3c(c2)CCC3=O)c1 (stereo not given) | 30.1%
O=C1CN(c2ccc(CNc3cncc(-n4cccn4)n3)cc2)CCN1 | 52%
CCOCC1CN(C(=O)C2=CCCC2)Cc2cnn(C)c21 (stereo not given) | -16.8%
CC(C)(C)c1nc(CN2CCC(c3nc4cc(Cl)ccc4o3)CC2)no1 | -67.9%
N#CCCn1nc(C(F)(F)F)c2c1CCC2 | -74.2%
CCNC(=O)[C@@H]1C[C@H](N)CN1Cc1ccc(-c2cc[nH]n2)o1 | -81.2%
CC(C)n1ncc2c1NC(=O)CC21C(=O)Nc2c(Br)cc(Cl)cc21 (stereo not given) | -72.6%
CC(=O)N1CCN(C(=O)CN2CCCC2c2c(C)nn(C)c2C)CC1 (stereo not given) | -90.6%
CC(c1nc(C2CC2)no1)N1CCc2c(ncn2C)C1 (stereo not given) | -90.5%
CC(C)c1nnc(CN2CCc3ccc(S(N)(=O)=O)cc32)o1 | -105%
c1ccc2oc(CN3CCCC3c3noc(C4CC4)n3)nc2c1 (stereo not given) | 54.4%
CCOc1cccc(C(=O)Nc2ccncc2)c1 | -39.7%
CCc1c(C)sc2ncnc(N3CCN(C4CCOCC4)CC3)c12 | 33.7%
CC(=O)N1CCN(C(=O)C[C@@H]2C[C@@H](C(C)C)[C@H](CC#N)C=C2C)CC1 | 53.5%
CCC(Nc1nc(CCN)nc2ccccc12)c1cc(C)ccn1 (stereo not given) | -22%
Cc1cccc(COC[C@@]23CCC[C@@H]2CN(S(=O)(=O)N(C)C)C3)n1 | -12.3%
CCCn1ccnc1-c1nccn1CCn1cnnc1 | -36%
Fc1ccc(CN2CCCC3(CCN(Cc4ncc[nH]4)C3)C2)cc1F (stereo not given) | 60.9%
COc1ccc([C@@H]2CN(Cc3ccncc3)C[C@H]2N(C)C)cc1 | -36.3%
Cc1cc(C)c(CNC(=O)c2ccc3c(c2)CCC3)c(=O)[nH]1 | -48.6%
COCc1noc(CN2CCCCC2CCc2cccs2)n1 (stereo not given) | -172%
O=C(NCc1ccco1)c1cc(N2CC[C@@H](O)C2)ccn1 | -217%
O=C(NCC1(O)CCOC1)NCC1(c2ccccc2Cl)CCC1 (stereo not given) | -90.2%
Cc1n[nH]cc1CNCc1cccc(OCC(F)(F)F)c1 | 57.9%

Structure (SMILES) | INHIBITION
COc1ccc(-c2cccc(-c3ccn(CCCN(C)C)n3)c2)nn1 | -18.6%
CS(=O)(=O)CCN1CCN(c2ccc(Cl)cn2)CC1 | 0.0372%
COCCNC(=O)CN(C)C(C)c1nc(C)no1 (stereo not given) | -63.5%
Cc1ccc(C(CNCc2cccc3c2OCO3)N2CCOCC2)o1 (stereo not given) | 65.7%
COc1cc(CNC(C)c2ccc(F)c(F)c2)cc2c1OCCO2 (stereo not given) | -7.66%
Cc1ccc2c(c1)CN(C(=O)c1cccnc1)C(CN(C)C)CO2 (stereo not given) | 29.2%
O[C@@H]1CC(CNCC2CC2)(COc2cccnc2)C[C@@H]1O (stereo not given in full) | -24.8%
Cc1nc(CN2CCCC(CCc3c(F)cccc3F)C2)c[nH]1 (stereo not given) | 43.1%
OC(CN1CCN(CC2CCCCC2)CC1)c1ccccc1 (stereo not given) | 3.94%
CCc1nc(C2CCCN(C(=O)c3ccccc3F)C2)no1 (stereo not given) | -49.5%
Cc1c[nH]c(C2COCCN2C(=O)c2n[nH]c(=O)c3ccccc23)n1 (stereo not given) | -96.3%
CN1CCC(Oc2ccc(NC(=O)c3ccccc3Br)cc2)CC1 | -76%
Cc1c(-c2cc(C(F)(F)F)nc(N3CCC(N)CC3)n2)cnn1C | 22.7%
CN1CCc2cc(C(CNS(=O)(=O)c3cccs3)N3CCCC3)ccc21 (stereo not given) | 15.5%
Cc1ccccc1OCC1CCCN(C(=O)CNC(=O)N(C)C)C1 (stereo not given) | -158%
COc1ccc(C(=O)NCC(c2cccn2C)N2CCCC2)cc1OC (stereo not given) | 28%
CCn1cc2c(n1)CN(Cc1ccc(C)o1)CC2COCC1CC1 (stereo not given) | -68.6%
COCCN1CCC2(CC1)CC(NC(=O)COC)c1ccccc1O2 (stereo not given) | -38.3%
CCC1=NN2C(=N)C(=Cc3cccn3-c3cccc(Cl)c3)C(=O)N=C2S1 | -39.1%
CN(CCOCC(F)(F)F)CC1CCN(CCO)CC1 | 19.4%
Cc1sc2c(C3CCNCC3)nc(Nc3cccc(F)c3)n2c1C | -126%
Cn1cc(CN2C[C@H](N3CCOCC3)[C@@H]3OCCC[C@@H]32)cn1 | -93.3%
COC(=O)N1CCCCC1C(=O)N1CCN(c2cccnc2)CC1 (stereo not given) | -87.5%
O=C(NC1CCN(CC2CCCC2)C1)N1CCC(OCC2CC2)CC1 (stereo not given) | 64.5%
NC1CCCc2c1cnn2-c1cc(F)cc(F)c1 (stereo not given) | 53.6%
O[C@H]1CC[C@@H](Cc2cc(-c3ccccn3)on2)O[C@@H]1CNCC1CC1 | -70.3%
O=C([C@@H]1COC[C@H]2CN(C3CCCC3)C[C@H]21)N1CCC(F)CC1 | -68.8%

Structure (SMILES) | INHIBITION
Cc1cc(-c2cnc(NC3CCCC3)nc2-c2ccoc2C)on1 | -65.8%
CC(C)(C)CN(CCC#N)C(=O)c1cccc(CC#N)c1 | -98%
CN(C)C(=O)C1CCC2(CCN(Cc3ccc4ccccc4n3)CC2)O1 (stereo not given) | -19%
CN(CCc1ccncc1)Cc1c(C2CCCC2)[nH]c2ncccc12 | -56.1%
CN(Cc1ccccc1)c1ncccc1CNC1CCCC1 | 65.6%
O=S(=O)(Cc1ccc(F)cc1)NCc1nnc2n1CCC2 | -90.9%
COc1ccc(OC)c(C2CCN(C3CCOCC3)C2)c1 (stereo not given) | -74.2%
CC1CCN(CCCNS(=O)(=O)Cc2ccccc2F)CC1 | 28.5%
O=C(COCCOc1ccccc1)Nc1ccnn1CC1CCOC1 (stereo not given) | -132%
Cc1cc2nc(C(C)C)cc(NC(C)c3nncn3C3CCCC3)n2n1 (stereo not given) | -49.8%
Cc1cc(C)n(CC2CCCN2C(=O)c2ccc3c(c2)COC3)n1 (stereo not given) | -101%
Cc1ccc(NC2(C(=O)N3CCn4cncc4C3)CCCCC2)cc1C | 64.5%
O=C(CN1CCCC1c1cccs1)N1CCc2sccc2C1 (stereo not given) | 3.62%
COCC(=O)Nc1ccc(-c2noc([C@@H]3CCCN3)n2)cn1 | 52.6%
COc1ccc(CCNC(=O)C(C)Nc2ccc(C)c(C)c2)cc1 (stereo not given) | -52%
COC(=O)c1ccc(N2CCN(C(=O)c3cccnc3)C(C)C2)cc1 (stereo not given) | -5.1%
Cc1ccc(C(CNCC2CC2)N2CCOCC2)s1 (stereo not given) | 26.8%
CC(NC1CCN(CCS(C)(=O)=O)CC1)c1ccc(Cl)cc1 (stereo not given) | 58.2%
O=C(c1cnccn1)N1CCC2(CC1)CCN(Cc1ccccn1)C2=O | -85.2%
NCCC1CN(c2nc(-c3ccccc3)nc3c2CCNC3)CCO1 (stereo not given) | 66.1%
O=C(O)[C@@H]1CN(C(=O)Cc2ccccc2Cl)C[C@H]1C1CC1 | -94%
CC(=O)Cn1c(C)cc(=O)c2cc(F)ccc21 | -152%
Cc1cc2c(cc1Cl)C=CC1(CCN(CC(=O)NC3CCCC3)CC1)O2 | 32.7%
Cn1ccc(C(=O)NCc2cccc(NC(=O)C3CCC3)c2)cc1=O | -218%
CC(C)NC(=O)C1CN(C(=O)NCc2ccccc2)CC12CCOCC2 (stereo not given) | -153%
Cc1ccc(C(C(=O)NCCN2CCC(CO)CC2)N(C)C)cc1 (stereo not given) | -9.75%
Cc1ccccc1N1CCCN(C(=O)CC2CN(C(C)C)CCO2)CC1 (stereo not given) | 11.3%

Structure (SMILES) | INHIBITION
COc1ccc(CN2C[C@@H]3OCCN(CC4CCCO4)[C@@H]3C2)cc1 (stereo not given in full) | -115%
Cc1nc(-n2nc(-c3cccs3)cc2N)[nH]c(=O)c1C | -26.1%
CC(C)N(C)[C@@H]1CCN(S(C)(=O)=O)[C@H]1Cc1ccccc1 | 54.9%
Cc1ccc(CNCC2CCN(CCO)CC2)cc1 | 13%
COc1cccc(CCC(=O)N2CCC[C@@H](N)[C@@H]2c2ccccc2F)c1 | 68%
Clc1cccc(CNc2cnn(CCN3CCCCC3)c2)c1 | 53.3%
CS(=O)(=O)NCC1CCCCN1Cc1cccc(C#N)c1 (stereo not given) | -92.3%
COc1cccc(CC2CCCN2Cc2nccn2C)c1 (stereo not given) | 52%
CN(Cc1ccco1)[C@@H]1CN(Cc2ccc(F)cc2)[C@@H]2CCCO[C@H]12 | 56.5%
CCc1ccc2nc(C)cc(C(=O)N[C@@H]3CNC[C@H]3O)c2c1 | -22%
c1ccc(CCNC2CCc3ncnn3C2)nc1 (stereo not given) | -209%
Clc1ccc(CNc2cnn(CCN3CCOCC3)c2)cc1Cl | -55.6%
Cc1ccc(C(=O)N2CCC3(CCN3Cc3ccc(F)cc3)C2)cn1 (stereo not given) | -74.2%
COCCOCC1(CNCc2ccc(OC)cc2)C[C@@H](O)[C@@H](O)C1 (stereo not given in full) | -77.3%
CC(=O)N(C)c1nc(CN2CCCCC2Cn2cncn2)cs1 (stereo not given) | -125%
CS(=O)(=O)N1CC2(CCN(C(=O)c3ccncc3)CC2)c2ccccc21 | -67.5%
Cn1cc(-c2nc(CN3CCN(CCO)CC3)cs2)cn1 | -59.9%
CCC(=O)Nc1cccc(OCC(=O)N2C[C@H]3CC[C@H]2C3)c1 | -137%
CC(C1CCN(Cc2cccc(OC(F)F)c2)CC1)N1CCOCC1 (stereo not given) | 68.3%
COc1ncccc1C(=O)N1CC[C@H]2C[C@H](c3ccncn3)O[C@@H]2C1 | -27.7%
Cc1cnn(CC2CCCN2Cc2nccn2C)c1 (stereo not given) | -72.8%
Cc1nnc2n1CCN(C(C(=O)NC1CC1)c1ccc(F)cc1)C2 (stereo not given) | -127%
COc1ccccc1C1(CNCc2ccc([S+](C)[O-])cc2)CC1 (stereo not given) | 69.5%
CC(C)CN1C(=O)C2(CCN(Cc3nccs3)C2)c2ccccc21 (stereo not given) | -54.5%

— ChEMBL document CHEMBL4513216, “Probing the Open Global Health Chemical Diversity Library for Multistage-Active Starting Points for Next-Generation Antimalarials” (ACS Infect Dis, 2020)
